Source: PubChem BioAssay (NCATS)
Results filed as inconclusive are left out. Calls of active or inactive are those of the source. Calls come from the whole dose curve; as a rule, active = well fitted cell-killing curve with a large enough effect; inconclusive = small, poorly fitted or top-dose-only effect, or effect the other way; inactive = no such curve, though single readings can be large or run the other way.

assay: Quantitative High-Throughput drug screen in 47 multiple myeloma cell lines against the NCATS MIPE library collection: Delta47_JCRB cell viability assay (AID 1918925; note: nearly all actives have a fitted effect of over 45% in size); settings: Delta47 myeloma viability, CellTiter-Glo ATP, 48 h; series mostly up to 45.8 µM; viability (% of DMSO): at the top concentration
From the text: PI: Beverly A. Mock Ph.D.
Laboratory of Cancer Biology and Genetics,
Center for Cancer Research, National Cancer Institute,
National Institute of Health, Bethesda, Maryland
Drug resistance and disease progression are common in multiple myeloma (MM) patients, underscoring the need for new therapeutic combinations. […] We hypothesized that effective combinations would reduce MYC expression and enhance p16 activity. […] These preclinical data identify potentially useful drug combinations for evaluation in drug-resistant MM and reveal potential mechanisms of combined drug sensitivity.
Described herein is the primary MIPE qHTS used to cherrypick compounds. Validated compounds were then further tested for potential synergistic activiy.
[1] Peat TJ, Gaikwad SM, Dubois W, Gyabaah-Kessie N, Zhang S, Gorjifard S, Phyo Z, Andres M, Hughitt VK, Simpson RM, Miller MA, Girvin AT, Taylor A, Williams D, D'Antonio N, Zhang Y, Rajagopalan A, Flietner E, Wilson K, Zhang X, Shinn P, Klumpp-Thomas C, McKnight C, Itkin Z, Chen L, Kazandijian D, Zhang J, Michalowski AM, Simmons JK, Keats J, Thomas CJ, Mock BA. Drug combinations identified by high-throughput screening promote cell cycle transition and upregulate Smad pathways in myeloma. Cancer Lett. 2023 Aug 1;568:216284. doi: 10.1016/j.canlet.2023.216284. Epub 2023 Jun 24. PMID: 37356470; PMCID: PMC10408729.
SEQUENCE No. (e.g., 1, 2, 3, etc.); […] (e.g., Cells, Incubation, Reagent, etc.); VALUE and DESCRIPTION.
1; Cells; 5 uL; white, solid bottom 1536-well Greiner assay plate.
2; Compounds; 23 nL; Kalypsis pin tool (Wako USA) equipped with a 1536-well pin head to transfer to the assay plates.
3; Incubation; 48 hours; 37C incubation.
4; Reagent;5uL; CellTiter Glo (Promega).
5; Detector; 425V; Luminescence; Viewlux PerkinElmer.
NOTES (numbers refer to Sequence numbers above)
1. The cell-based screening methods employed in this study were like those previously published. Briefly, the corresponding myeloma cell lines were screened in 1,536-well plates with 500 cells, 5-uL per well for inhibition of cell viability (assessed by measuring ATP levels with CellTiterGlo).
2. NCATS MIPE 4.0 library of approved and investigational drugs were added using the Kalypsis pin tool. Wells treated with DMSO only for 100% viability and media only wells for 0% viability were used as controls.
3. The assay plates were covered and incubated for 48 hours in a 37C, 5% CO2 incubator with controlled humidity.
4. After 48 hours, CellTilter-GloTM luminescent substrate mix (Promega) reagent was added to the assay plate and plates we incubated for 5 min at room temperature.
5. Signal was measured as median relative luminescence units on a ViewLux (PerkinElmer) multiplate reader.
[1] Heske CM, Davis MI, Baumgart JT, Wilson K, Gormally MV, Chen L, Zhang X, Ceribelli M, Duveau DY, Guha R, Ferrer M, Arnaldez FI, Ji J, Tran HL, Zhang Y, Mendoza A, Helman LJ, Thomas CJ. Matrix Screen Identifies Synergistic Combination of PARP Inhibitors and Nicotinamide Phosphoribosyltransferase (NAMPT) Inhibitors in Ewing Sarcoma. Clin Cancer Res. 2017 Dec 1;23(23):7301-7311. doi: 10.1158/1078-0432.CCR-17-1121. Epub 2017 Sep 12. PMID: 28899971; PMCID: PMC6636827.
Potency is the fitted concentration of half-maximal effect.

SMILES | Potency | viability (% of DMSO)
OCCN(CCO)c1nc(N2CCCCC2)c2nc(N(CCO)CCO)nc(N3CCCCC3)c2n1 | 23.5 µM (active) | –
CNCCCC12CCC(c3ccccc31)c1ccccc12 | 18.7 µM (active) | –
Nc1ccn([C@H]2CC[C@@H](CO)O2)c(=O)n1 | – | 75.4% (inactive)
CC(=O)OCC(CCn1cnc2cnc(N)nc21)COC(C)=O | – | 114% (inactive)
NCCS(=O)(=O)O | – | 132% (inactive)
Nc1nnc(-c2cccc(Cl)c2Cl)c(N)n1 | 23.5 µM (active) | –
CC(C)Cc1ccc(C(C)C(=O)O)cc1 (stereo not given) | – | 110% [at 23.2 µM] (inactive)
CC(C(=O)O)c1cccc(C(=O)c2ccccc2)c1 (stereo not given) | 20.9 µM (active) | –
O=c1c(-c2ccc(O)cc2)coc2cc(O)cc(O)c12 | – | 98.8% (inactive)
CC[N+](CC)(CC)CCOc1cccc(OCC[N+](CC)(CC)CC)c1OCC[N+](CC)(CC)CC | – | 97% (inactive)
C[C@H]1c2cccc(O)c2C(O)=C2C(=O)[C@]3(O)C(O)=C(C(N)=O)C(=O)[C@@H](N(C)C)[C@@H]3[C@@H](O)[C@@H]21 | 23.5 µM (active) | –
COc1ccc2c(c1)c(CC(=O)O)c(C)n2C(=O)c1ccc(Cl)cc1 | 16.6 µM (active) | –
Cc1cc(C(C)(C)C)cc(C)c1CC1=NCCN1 | – | 91.8% (inactive)
O=c1c(O)c(-c2ccc(O)c(O)c2)oc2cc(O)cc(O)c12 | 11.8 µM (active) | –
Cc1ccccc1N1C(=O)c2cc(S(N)(=O)=O)c(Cl)cc2NC1C (stereo not given) | – | 87.4% (inactive)
Cc1ccc(C(=O)Nc2ccc(S(=O)(=O)O)c3cc(S(=O)(=O)O)cc(S(=O)(=O)O)c23)cc1NC(=O)c1cccc(NC(=O)Nc2cccc(C(=O)Nc3cc(C(=O)Nc4ccc(S(=O)(=O)O)c5cc(S(=O)(=O)O)cc(S(=O)(=O)O)c45)ccc3C)c2)c1 | – | 106% (inactive)
CS(=O)(=O)CCNCc1ccc(-c2ccc3ncnc(Nc4ccc(OCc5cccc(F)c5)c(Cl)c4)c3c2)o1 | 0.235 µM (active) | –
CC1COc2c(N3CCN(C)CC3)c(F)cc3c(=O)c(C(=O)O)cn1c23 (stereo not given) | – | 127% (inactive)
O=C(C1CCCCC1)N1CC(=O)N2CCc3ccccc3C2C1 (stereo not given) | – | 139% (inactive)
O=C(c1ccc(OCCN2CCCCC2)cc1)c1c(-c2ccc(O)cc2)sc2cc(O)ccc12 | 23.5 µM (active) | –

SMILES | Potency | viability (% of DMSO)
CCOC(=O)Nc1ccc(NCc2ccc(F)cc2)nc1N | – | 110% (inactive)
CN(C)CCCN1c2ccccc2CCc2ccc(Cl)cc21 | 1.18 µM (active) | –
CN1CCC(=C2c3ccccc3C=Cc3ccccc32)CC1 | 9.35 µM (active) | –
CC(COc1ccccc1)N(CCCl)Cc1ccccc1 (stereo not given) | – | 96.6% (inactive)
Cn1cnc2c1c(=O)[nH]c(=O)n2C | 14.8 µM (active) | –
CC[C@@]1(O)C(=O)OCc2c1cc1n(c2=O)Cc2cc3c(CN(C)C)c(O)ccc3nc2-1 | 0.469 µM (active) | –
CC(C)NCC(O)COc1ccc(CCOCC2CC2)cc1 (stereo not given) | – | 78.8% (inactive)
COc1nc(C)nc(Cl)c1NC1=NCCN1 | 11.8 µM (active) | –
CN1CCN(CCCN2c3ccccc3Sc3ccc(Cl)cc32)CC1 | 18.7 µM (active) | –
NC12CC3CC(CC(C3)C1)C2 | 16.6 µM (active) | –
CN(C)C(=O)C(CCN1CCC(O)(c2ccc(Cl)cc2)CC1)(c1ccccc1)c1ccccc1 | 20.9 µM (active) | –
CC(C)C(=O)Nc1ccc([N+](=O)[O-])c(C(F)(F)F)c1 | 3.32 µM (active) | –
Cc1cc(C(C)(C)C)c(O)c(C)c1CC1=NCCN1 | – | 101% (inactive)
NS(=O)(=O)c1cc2c(cc1Cl)NCNS2(=O)=O | – | 99% (inactive)
COc1cc2nc(N3CCN(C(=O)c4ccco4)CC3)nc(N)c2cc1OC | 10.5 µM (active) | –
CN1CCN(C2=Nc3cc(Cl)ccc3Nc3ccccc32)CC1 | 20.9 µM (active) | –
CCCCc1oc2ccccc2c1C(=O)c1cc(I)c(OCCN(CC)CC)c(I)c1 | 13.2 µM (active) | –
NC(=O)OCC(COC(N)=O)c1ccccc1 | – | 98.4% (inactive)
Nc1nc2c(ncn2COC(CO)CO)c(=O)[nH]1 | 18.7 µM (active) | –
NC(=O)NO | 2.35 µM (active) | –
